PubChem BioAssay (EPA / NIEHS)
The source made the active and inactive calls. How the source made its calls: active means hit-call score of the fitted dose curve at least 0.9, where 1 is the maximum; inactive means score below 0.9.

Test: APR_HepG2_P-H2AX_24hr: Apredica 24-hour HepG2 Assay for H2AX Phosphorylation (AID 2282920)
Settings: high-content imaging, actives raise or lower the signal
Protocol: APR_HepG2_24hr is a cell-based, multiplexed-readout assay that uses HepG2, a human liver cell line, with measurements taken at 24 hours after chemical dosing in a 384-well plate.APR_HepG2_P-H2AX_24hr is one of 10 assay component(s) measured or calculated from the APR_HepG2_24hr assay. It is designed to make measurements of dna content, a form of viability reporter, as detected with fluorescence intensity signals by HCS Fluorescent Imaging technology.Data from the assay component APR_HepG2_P-H2AX_24hr was analyzed into 1 assay endpoint. This assay endpoint, APR_HepG2_P-H2AX_24hr, was analyzed with bidirectional fitting relative to DMSO as the negative control and baseline of activity. Using a type of viability reporter, measures of protein for gain or loss-of-signal activity can be used to understand the signaling at the pathway-level as they relate to the gene . Furthermore, this assay endpoint can be referred to as a primary readout, because this assay has produced multiple assay endpoints where this one serves a signaling function. To generalize the intended target to other relatable targets, this assay endpoint is annotated to the dna binding intended target family, where the subfamily is cellular response to DNA damage stimulus.
Cells were treated with dimethyl sulfoxide (DMSO) as a solvent control at a final concentration of 0.5% v/v or with compounds in DMSO with a resulting final DMSO concentration of 0.5% v/v. Compound treatment was done at concentrations of 0.39, 0.78, 1.56, 3.12, 6.24, 12.5, 25, 50, 100, and 200 uM in duplicate on each plate. Cells were treated with compounds for 1, 24, or 72 hr. Carbonyl […] m-chloro-phenylhydrazone (CCCP) and taxol were used as positive controls for mitochondrial function and cytoskeletal stability, respectively; DMSO served as the negative control for this experiment. Cells were fixed by the direct addition of 50 uL formaldehyde in Hank's Balanced Salt Solution (HBSS) to a final concentration of 3.7%. After incubation in the fixation medium for 30 min at room temperature (293-298 K), cells were rinsed twice with HBSS and treated with cell permeabilization buffer (16 uL of 0.5% Triton X-100) for 10 min at room temperature (293-298 K) before labeling. For mitochondrial membrane potential and mitochondrial measurements, pre-fixed cells were incubated with 50 uL of MitoTracker Red CMXRos (Invitrogen) at a concentration of 250 nM for 30 min before fixation. In the remaining cases, post-fixed cells were labeled by incubation with a multiplexed mixture of primary antibodies in HBSS for 60 min at room temperature (293-298 K) to detect immunoreactivity of c-Jun (1:500), phospho-histone H3 (1:100), phospho-histone H2A.x (1:200), p53 (1:400), alpha-tubulin (1:200) and Hoechst 33342 (2 ug/mL). Cells were labeled for multiplexed imaging on two separate plates: a) Hoechst 33342, MitoTracker Red, phospho-histone H3, and alpha-tubulin, and b) Hoechst 33342, phospho-histone H2A.x, and c-Jun. A final rinse with HBSS (50 uL) was performed before analysis. The primary and secondary antibodies for the proteins were phospho-histone H3 (rabbit anti-phospho-histone H3 and FITC-donkey anti-rabbit IgG), phospho-histone H2A.x (mouse anti-phospho-histone H2A.x and FITC-donkey anti-mouse IgG), c-Jun (rabbit anti-phospho-c-Jun and Cy3-donkey anti-rabbit IgG), p53 (sheep anti-p53 and Cy5-donkey anti-sheep IgG), alpha-tubulin (mouse anti-alpha-tubulin and Cy5-donkey anti-mouse IgG). These antibodies are available as the CellCiphr HepG2 assay kit (Millipore).Digital images of each well were captured using a Cellomics ArrayScan VTI (Thermo Scientific Cellomics) (0.8 NA objective, 0.63x optical coupler, and XF-93 filter set) at 20x magnification. The images were acquired using the autofocus feature of the ArrayScan instrument, which entails the following steps. First, the camera focuses on channel 1 (Hoechst 33342), where nuclei are identified. Second, a Z offset of 1 um is used for capturing mitochondria (MitoTracker Red). […]
In the case of `Nc1ccc(Cc2ccc(N)cc2)cc1`, the outcome is reported as “inactive”.
In the case of `Oc1ccc2ccc3cccc4ccc1c2c34`, the AC50 is reported as 62.9 µM (active).
For `C1=Cc2cccc3cccc1c23`, the outcome was “inactive”.
For `O=P(OCCCl)(OCCCl)OCCCl`, the outcome was “inactive”.
With `CS(=O)(=O)NC(=O)c1cc(Oc2ccc(C(F)(F)F)cc2Cl)ccc1[N+](=O)[O-]` the outcome was “inactive”.
For `CCOc1cccc(C2(N3CCN(c4ccccc4)CC3)CCC(C)CC2)c1` (stereo not given), the outcome was “inactive”.
For `Cc1cc(N=Nc2ccccc2C)ccc1N`, the AC50 was 100 µM (active).
For `CNC(=O)Oc1cccc2c1OC(C)(C)C2`, the outcome was “inactive”.
For `O=C(Nc1ccccc1)c1ccccc1I`, the outcome was “inactive”.
For `Cn1cc(-c2ccccc2)c(=O)c(-c2cccc(C(F)(F)F)c2)c1`, the outcome was “inactive”.
For `OCCCBr`, the outcome was “inactive”.
In the case of `COc1cc(C=O)cc2c1[C@H](COC(N)=O)[C@]1(OC(C)=O)ON2C[C@H]2[C@@H]1N2C(C)=O`, the outcome is reported as “inactive”.
In the case of `N#CC(Br)Br`, the AC50 is reported as 88.8 µM (active).
For `[Cl-].[Cl-].[Hg+2]`, the AC50 was 21.5 µM (active).
For `CN(C)[C@@H]1C(=O)C(C(N)=O)=C(O)[C@@]2(O)C(=O)C3=C(O)c4c(O)cccc4[C@@](C)(O)[C@H]3C[C@@H]12`, the outcome was “inactive”.
With `CC(C)(C)OOC(=O)c1ccccc1` the AC50 was 16.4 µM (active).
For `O=[N+]([O-])C(Br)(CO)CO`, the outcome was “inactive”.
With `Nc1cc(Cl)cc(C(=O)O)c1Cl` the outcome was “inactive”.
In the case of `CCN(CC)N=O`, the outcome is reported as “inactive”.
For `Cc1ccc([N+](=O)[O-])cc1`, the outcome was “inactive”.
For `ClC1=C(Cl)C2(Cl)C3C(Cl)C=CC3C1(Cl)C2(Cl)Cl` (stereo not given), the AC50 was 80.7 µM (active).
With `CCC12COCN1COC2` the AC50 was 87.6 µM (active).
In the case of `CCCCC(CC)COC(=O)c1ccc(C(=O)OCC(CC)CCCC)c(C(=O)OCC(CC)CCCC)c1` (stereo not given), the outcome is reported as “inactive”.
With `C[N+](C)(C)CC1CO1` (stereo not given) the outcome was “inactive”.
With `ClCCOCCCl` the outcome was “inactive”.
In the case of `O=C(Oc1ccc(Br)cc1)N1CCN2CCC1CC2`, the outcome is reported as “inactive”.
With `Cc1cccc(N)c1N` the AC50 was 44.5 µM (active).
In the case of `Clc1ccccc1Cl`, the outcome is reported as “inactive”.
With `CC(C)(C)OOC(C)(C)CCC(C)(C)OOC(C)(C)C` the outcome was “inactive”.
For `CN(C)c1ccccc1`, the outcome was “inactive”.
In the case of `CCN(CC)CCO`, the outcome is reported as “inactive”.
With `CCC(C)c1ccc(O)cc1` (stereo not given) the outcome was “inactive”.
With `Nc1ccc(Cl)cc1N` the AC50 was 1.2 µM (active).
With `CCC[CH2][Sn]([Cl])([CH2]CCC)[CH2]CCC` the AC50 was 1.41 µM (active).
For `CC(C)(OOC(C)(C)c1ccccc1)c1ccccc1`, the outcome was “inactive”.
For `OCCCl`, the outcome was “inactive”.
In the case of `COP(=S)(OC)SCN1C(=O)c2ccccc2C1=O`, the outcome is reported as “inactive”.
In the case of `CCOC(=O)[C@]1(c2ccccc2)Oc2ccccc2[C@@H]1N`, the AC50 is reported as 120 µM (active).
With `Clc1ccc(C(c2ccc(Cl)cc2)C(Cl)(Cl)Cl)cc1` the AC50 was 50.5 µM (active).
In the case of `CN(C)C(=O)Nc1ccc(Cl)cc1`, the outcome is reported as “inactive”.
